This passage reports Potency and outcome results from PubChem BioAssay (Tox21).

The nature of experiment [1]: qHTS assay for small molecule agonists of the p53 signaling pathway (AID 651631; calls by dose curve; also: nearly all actives have a fitted effect of over 15% in size; also: potency is read from the fitted curve at half-maximal effect). Put shortly:
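HCT-116 cells carrying a beta-lactamase reporter under p53 response elements were dosed with compound for 16 h at 37 °C. LiveBLAzer B/G FRET substrate was then added for 2 h at room temperature, and fluorescence intensity was read to detect pathway agonism.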
For orientation: Quantitative high-throughput screening tests each substance at several concentrations.

Experiment [2] in a line: qHTS assay for small molecules that induce genotoxicity in human embryonic kidney cells expressing luciferase-tagged ATAD5 (AID 651632). Also: nearly all actives have a fitted effect of over 15% in size. A digest of the protocol: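 Reporter cells (HEK293T) express luciferase-tagged ATAD5, a protein that accumulates after DNA damage. Treat 16 hr at 37C/5% CO2, add Amplite, wait 30 min at RT, and read luminescence.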
Experiment [3] in a line: qHTS assay for small molecule agonists of the p53 signaling pathway - cell viability (AID 651633; calls by dose curve; also: nearly all actives have a fitted effect of over 30% in size; also: potency is read from the fitted curve at half-maximal effect). A digest of the protocol: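 p53RE-bla cells were treated with compound for 16 hours at 37 C. Cytotoxicity was then measured as CellTiter-Glo luminescence after 30 min at room temperature.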
The nature of experiment [4]: qHTS assay for small molecule disruptors of the mitochondrial membrane potential - cell viability (AID 720634; calls by dose curve; also: nearly all actives have a fitted effect of over 20% in size; also: potency is read from the fitted curve at half-maximal effect). A digest of the protocol:
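Measuring cytotoxicity alongside mitochondrial potential, the screen quantified ATP by luminescence in HepG2 cells after 1 hr compound incubation and a 30 min room-temperature CellTiter-Glo step.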

Experiment [5] in a line: qHTS assay for small molecule disruptors of the mitochondrial membrane potential (AID 720635). Also: potency is read from the fitted curve at half-maximal effect. Put shortly: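 HepG2 cells exposed to compound 1 hr at 37C, then Mito-MPS dye 30 min. Ratio read of aggregate (540/590 nm) versus monomer (490/535 nm) fluorescence.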
Experiment [6] in a line: qHTS assay to test for compound auto fluorescence at 590 nm (red) in HepG2 cells (AID 720674). Put shortly: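 Fluorescence at 590 nm emission following 540 nm excitation was recorded from HepG2 wells one hour after compound transfer, with DMSO-only wells as vehicle and Rose Bengal sodium equivalency as the scale.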
The nature of experiment [7]: qHTS assay to test for compound auto fluorescence at 460 nm (blue) in HEK293 cells (AID 720678). Put shortly:
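HEK293, 2,000 cells/well, 10% dialyzed FBS; attach 4-5 hr 37C; pin compound or DMSO; o/n 37C/5% CO2; fluorescence 405/460 nm; triamterene-equivalent units.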

Experiment [8] in a line: qHTS assay to test for compound auto fluorescence at 590 nm (red) in HEK293 cells (AID 720679). Put shortly: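 Intensity at 540nm excitation and 590nm emission is reported as Rose Bengal sodium-equivalent autofluorescence. Measurements followed overnight exposure (37C, 5% CO2) of HEK293 cells, 2,000 per well, to 23 nL compound.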
Experiment [9] is described as follows: qHTS assay to test for compound auto fluorescence at 535 nm (green) in HEK293 cells (AID 720680).
Experiment [10] is described as follows: qHTS assay to test for compound auto fluorescence at 460 nm (blue) in HEK293 cell free culture (AID 720681). A digest of the protocol:
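Compounds were added to cell-free DMEM with 10% FBS and fluorescence read directly. The blue channel used 405 nm excitation and 460 nm emission, with triamterene as the reference fluorophore.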

Experiment [11] is described as follows: qHTS assay to test for compound auto fluorescence at 535 nm (green) in HEK293 cell free culture (AID 720682). Put shortly: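 Green-label autofluorescence (485 nm excitation, 535 nm emission) measured on compound added to cell-free culture medium (DMEM, 10% FBS). Output is expressed relative to fluorescein.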
Experiment [12] in a line: qHTS assay to test for compound auto fluorescence at 590 nm (red) in HEK293 cell free culture (AID 720683). A digest of the protocol:
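Cell-free wells of DMEM with 10% FBS received compound, and intrinsic fluorescence was read at excitation/emission 540/590 nm. Values expressed as equivalence to Rose Bengal sodium.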

A short description of experiment [13]: qHTS assay to test for compound auto fluorescence at 590 nm (red) in HepG2 cell free culture (AID 720684). Put shortly:
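Compound was pinned into wells holding MEM with 10% FBS and no cells, and red fluorescence was read at Ex/Em 540/590 nm. Signal is expressed as auto fluorescence equivalency relative to Rose Bengal sodium.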

The nature of experiment [14]: qHTS assay to test for compound auto fluorescence at 460 nm (blue) in HepG2 cell free culture (AID 720685). A digest of the protocol:
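Compound (23 nL) or DMSO pinned into cell-free MEM with 10% FBS; blue fluorescence read at 405/460 nm excitation/emission, expressed as auto-fluorescence equivalency to triamterene.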

Experiment [15] can be described thus: qHTS assay to test for compound auto fluorescence at 535 nm (green) in HepG2 cell free culture (AID 720686).
Experiment [16] is described as follows: qHTS assay to test for compound auto fluorescence at 460 nm (blue) in HepG2 cells (AID 720687). Put shortly:
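HepG2 cells in MEM with 10% FBS, attached overnight at 37 C, were exposed to compound or DMSO for 1 hr at 37 C, 5% CO2. Blue fluorescence was read at 405/460 nm, with triamterene as reference fluorophore.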

Experiment [17] in a line: qHTS assay to test for compound auto fluorescence at 535 nm (green) in HepG2 cells (AID 720675).
Experiment [18] has as its target Glucocorticoid receptor (Homo sapiens) (UniProt P04150). Kind of experiment: qHTS assay to identify small molecule agonists of the glucocorticoid receptor (GR) signaling pathway (AID 720691; active = well fitted activation curve with a large enough effect in the signal ratio in the repeat runs, not every such curve was filed as active; the % refers to the signal ratio). A digest of the protocol: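 Reporter read-out: fluorescence intensity following 2 h room-temperature LiveBLAzer B/G FRET substrate loading. Prior step: GR-bla HeLa cells held 4 h, then treated 18 h at 37 C.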

For experiment [19] the target is unchanged. Kind of experiment: qHTS assay to identify small molecule antagonists of the glucocorticoid receptor (GR) signaling pathway (AID 720692; active = well fitted inhibition curve with a large enough effect in the signal ratio in the repeat runs, not every such curve was filed as active; the % refers to the signal ratio). Put shortly:
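Dexamethasone (5 nM final) stimulated a stably integrated GRE-beta-lactamase reporter in HeLa cells during 18 h co-incubation with compounds; signal was quantified as fluorescence intensity of B/G FRET substrate after 2 h.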

Experiment [20] can be described thus: qHTS assay for small molecules that induce genotoxicity in human embryonic kidney cells expressing luciferase-tagged ATAD5 - cell viability (AID 651634; calls by dose curve; also: nearly all actives have a fitted effect of over 25% in size). Put shortly:
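Seeding of 2,000 HEK293T ATAD5-luciferase cells per well preceded pin-tool compound transfer. Plates sat 15.5 hr at 37C under 5% CO2, then fluorescence was read after 30 min with CellTiter-Fluor.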

Where “and” joins values, the source holds several entries; their conditions need not be identical. Identical values can stand only once. Inconclusive results are not listed. Calls of active or inactive are those of the source. Unless noted, calls follow the shape of the dose curve; as a rule, active = well fitted curve in the direction sought with a large enough effect in the repeat runs; inconclusive = weak or mixed curves; inactive = no such curve, though single readings can be large; an effect the other way counts as inactive or inconclusive.

Chain of Glucocorticoid receptor (Homo sapiens) (P04150 whole entry, looked up): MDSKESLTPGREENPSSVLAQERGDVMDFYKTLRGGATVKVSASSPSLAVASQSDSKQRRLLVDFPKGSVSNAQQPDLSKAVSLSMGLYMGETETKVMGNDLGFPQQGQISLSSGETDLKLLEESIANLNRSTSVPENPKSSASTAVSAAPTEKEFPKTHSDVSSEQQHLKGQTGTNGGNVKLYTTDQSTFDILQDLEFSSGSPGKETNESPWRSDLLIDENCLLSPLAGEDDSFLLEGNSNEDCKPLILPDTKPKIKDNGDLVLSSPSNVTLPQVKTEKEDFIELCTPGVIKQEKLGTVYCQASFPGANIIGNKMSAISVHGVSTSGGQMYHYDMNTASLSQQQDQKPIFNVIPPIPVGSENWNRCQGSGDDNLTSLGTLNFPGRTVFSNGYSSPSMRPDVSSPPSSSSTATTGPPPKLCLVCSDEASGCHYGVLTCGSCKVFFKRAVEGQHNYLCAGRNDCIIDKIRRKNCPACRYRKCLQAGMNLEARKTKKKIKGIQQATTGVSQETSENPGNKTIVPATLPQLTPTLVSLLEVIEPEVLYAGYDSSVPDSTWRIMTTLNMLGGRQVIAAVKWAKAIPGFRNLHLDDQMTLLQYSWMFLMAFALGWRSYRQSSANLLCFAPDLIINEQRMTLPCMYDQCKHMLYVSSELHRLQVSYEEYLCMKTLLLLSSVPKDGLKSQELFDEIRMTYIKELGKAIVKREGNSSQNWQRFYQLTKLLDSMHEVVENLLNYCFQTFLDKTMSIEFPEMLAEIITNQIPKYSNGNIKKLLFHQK

Regarding `CCCCNC(=O)OCC#CI`, the Potency in experiment [1] is 68.6 µM (active); in experiment [3], 60.8 µM (active); in [4] it was 8.59 µM (active) and 27.3 µM (active); in experiment [5], 4.31 µM (active) and 6.86 µM (active). Besides, the Potency entry in experiment [2] is “inactive”. Moreover, the compound was called inactive in experiment [6], in experiment [7], in [8], in experiment [9], in experiment [10] and in experiment [11]. The call in experiment [12], in [13], in experiment [14], in [15] and in [16] was inactive.
Take `COC(=O)C1(O)c2ccccc2-c2ccccc21`: the Potency result in experiment [1], in [2], in experiment [3], in experiment [4], in experiment [18] and in [19] was “inactive” each time. Further, the outcome in [6], in experiment [17], in [7], in experiment [8], in experiment [9] and in [10] was inactive. Moreover, the compound was classed as inactive in experiment [11], in experiment [12], in experiment [13], in [14], in experiment [15] and in experiment [16].
For the compound `COC(=O)Cc1ccccc1`, the Potency result in experiment [1], in [2], in experiment [3] and in experiment [19] was “inactive” in each case. For the same compound, the compound was called inactive in experiment [6], in experiment [17], in [7], in experiment [8], in experiment [9] and in experiment [10]. The result in experiment [11], in experiment [12], in [13], in [14], in experiment [15] and in experiment [16] was inactive.
In the case of `Cc1ccccc1`, the Potency entry in experiment [1], in experiment [2], in [3], in experiment [20], in experiment [5] and in [19] was “inactive” throughout.
Regarding `OC[P+](CO)(CO)CO`, the Potency entry in [1], in experiment [2], in experiment [3], in experiment [20] and in experiment [19] was “inactive” throughout. For the same compound, the outcome in experiment [6], in experiment [17], in experiment [7], in experiment [8], in experiment [9] and in experiment [10] was inactive. Besides, the call in experiment [11], in experiment [13], in experiment [14], in experiment [15] and in [16] was inactive.
Turning to `SCc1ccccc1`, the Potency result in [1], in experiment [2], in experiment [3], in [20] and in experiment [18] was “inactive” each time. For the same compound, the compound was called inactive in experiment [6], in experiment [17], in experiment [7], in experiment [8], in experiment [9] and in experiment [10]. Also, the call in [11], in experiment [12], in [13], in experiment [14], in experiment [15] and in experiment [16] was inactive.
Turning to `C=CCc1ccccc1O`, the Potency entry in experiment [1], in experiment [2], in experiment [3], in experiment [20] and in experiment [19] was “inactive” each time. The outcome in experiment [6], in experiment [17], in experiment [7], in experiment [8], in [9] and in [10] was inactive. Besides, the call in experiment [11], in experiment [12], in experiment [13], in [14], in [15] and in experiment [16] was inactive.
Turning to `O=C(O)C(Cl)(Cl)Br`, the Potency entry in experiment [1], in experiment [2], in [3], in [20], in experiment [4] and in [19] was “inactive” throughout. Besides, the compound was called inactive in experiment [6], in experiment [17], in experiment [7], in experiment [8], in experiment [9] and in experiment [10]. The call in experiment [11], in [13], in experiment [14], in [15] and in experiment [16] was inactive.
On to `C=CCOC(=O)C(C)(C)OC(=O)c1cc(-n2c(=O)cc(C(F)(F)F)n(C)c2=O)ccc1Cl`, for which the Potency result in [1], in [2], in [3], in experiment [20], in [4] and in [19] was “inactive” in each case. Also, the call in [6], in [17], in experiment [7], in experiment [8], in experiment [9] and in experiment [10] was inactive. For the same compound, the outcome in experiment [11], in [12], in [13], in experiment [14], in [15] and in [16] was inactive.
